GDH-TPI inh = GDH-TPI coupling enzyme inhibitors, primary screen, artefact control for M. tuberculosis FBA inhibitor project, biochemical, absorbance, full deck | GDH-TPI coupled enzyme counterscreen, NADH absorbance | inhibition, % at 4.8 µM | 360,000 compounds, 1.2% hits
FBA Mtb inh = Mtb FBA enzyme inhibitors, primary screen, biochemical, fluorescence, strain H37Rv; Fructose-bisphosphate aldolase (Mycobacterium tuberculosis (strain ATCC 25618 / H37Rv)), …; 360,000 compounds, 2.3% hits; inhibition, % at 1 µM; purified M. tuberculosis FBA, fluorescence read-out; AID 588726, 2011; in the data active means inhibition above about 27%
Target sequence (P9WQA3 whole entry, looked up): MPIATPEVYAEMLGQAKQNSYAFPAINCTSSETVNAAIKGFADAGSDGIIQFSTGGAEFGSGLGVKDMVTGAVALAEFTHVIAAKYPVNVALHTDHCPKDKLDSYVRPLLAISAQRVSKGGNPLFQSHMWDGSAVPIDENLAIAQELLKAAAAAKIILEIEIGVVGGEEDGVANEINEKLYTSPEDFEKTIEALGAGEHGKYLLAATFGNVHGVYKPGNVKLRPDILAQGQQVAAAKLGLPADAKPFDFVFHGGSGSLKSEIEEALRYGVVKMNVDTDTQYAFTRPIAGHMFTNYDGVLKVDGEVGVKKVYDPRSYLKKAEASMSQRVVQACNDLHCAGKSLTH
BH1578 lux ind = inducers of Vibrio cholerae quorum light production without autoinducers, primary screen, BH1578 luxS cqsA deficient, single point; V. cholerae BH1578 lux reporter, luminescence, 6 h; activation, % at 18.7 µM; 350,000 compounds, 0.16% hits; AID 588436, 2011; in the data active means activation mostly above about 9.7%, no sharp cut-off
CCHFV vOTU inh = CCHFV vOTU protease inhibitors, primary screen, biochemical, Pep-AMC substrate, fluorescence | Crimean-Congo hemorrhagic fever virus L polyprotein viral ovarian tumor (vOTU) protease … | inhibition, % at 11.5 µM | 370,000 compounds, 0.55% hits | AID 651958, 2012
Hits are given with their value. The list is not random: actives were taken first. Their share in the collection is about 3.9%. Unless noted, no stated cut-off is given here; in the data, active means inhibition above about 30%; inactive means the rest.

COc1ccc(/C=N/NC(N)=S)cc1OC(=O)c1cccc2ccccc12 was read as GDH-TPI inh 33.5, FBA Mtb inh inactive, BH1578 lux ind inactive and CCHFV vOTU inh inactive.
For CCN1C(=O)C(O)(CC(=O)/C=C/C=C/c2ccccc2)c2ccccc21 (centres undefined) the results were GDH-TPI inh 41.0, FBA Mtb inh inactive, BH1578 lux ind inactive and CCHFV vOTU inh inactive.
`O=S(=O)([N-]c1nc2ccccc2nc1-[n+]1ccc(-c2ccncc2)cc1)c1ccccc1` gave GDH-TPI inh inactive, FBA Mtb inh inactive, BH1578 lux ind inactive and CCHFV vOTU inh inactive.
COc1ccc(C(c2c(C)[nH]n(-c3ccccc3)c2=O)c2c(C)[nH]n(-c3ccccc3)c2=O)cc1OC was read as GDH-TPI inh inactive, FBA Mtb inh inactive, BH1578 lux ind inactive and CCHFV vOTU inh 84.2.
`CCOC(=O)C(NC(C)=O)(Nc1ccc(S(N)(=O)=O)cc1)C(F)(F)F` (centres undefined) gave GDH-TPI inh inactive, FBA Mtb inh inactive, BH1578 lux ind inactive and CCHFV vOTU inh inactive.
For C1=C(c2ccccc2)Nc2ncnn2C1c1ccccc1 (centres undefined) the results were GDH-TPI inh inactive, FBA Mtb inh inactive, BH1578 lux ind inactive and CCHFV vOTU inh inactive.
COc1ccc(/C=N/Nc2nc(=O)[nH]nc2C)cc1OC was read as GDH-TPI inh 47.7, FBA Mtb inh inactive, BH1578 lux ind inactive and CCHFV vOTU inh inactive.
For COc1cc(/C=N/NC(=O)c2ccc(Cl)c(S(N)(=O)=O)c2)ccc1OCC(N)=O the results were GDH-TPI inh 43.0, FBA Mtb inh inactive, BH1578 lux ind inactive and CCHFV vOTU inh inactive.
For COc1ccc(C2CC(=O)C3=C(C2)Nc2ccccc2N(C(=O)CCC(=O)O)C3c2ccc(F)cc2)cc1 (centres undefined) the results were GDH-TPI inh 50.0, FBA Mtb inh inactive, BH1578 lux ind inactive and CCHFV vOTU inh inactive.
`O=C(NC1CCCCCCC1)c1cccnc1` gave GDH-TPI inh inactive, FBA Mtb inh inactive, BH1578 lux ind inactive and CCHFV vOTU inh inactive.
COc1cc(OC)cc(C(=O)NNC(=O)C2CCC2)c1 was read as GDH-TPI inh inactive, FBA Mtb inh inactive, BH1578 lux ind inactive and CCHFV vOTU inh inactive.
Screening CC(=O)Nc1ccc(Nc2cc(C)nc3ccccc23)cc1 returned GDH-TPI inh 37.9, FBA Mtb inh inactive, BH1578 lux ind inactive and CCHFV vOTU inh inactive.
Screening Cc1c(-c2ccc(F)cc2)[n+](=O)c(-c2ccc(F)cc2)c(C)n1[O-] returned GDH-TPI inh inactive, FBA Mtb inh inactive, BH1578 lux ind inactive and CCHFV vOTU inh inactive.
COCCCn1c(=N)c(C(=O)NCC2CCCO2)cc2c(=O)n3cccc(C)c3nc21 (centres undefined) was read as GDH-TPI inh inactive, FBA Mtb inh active, BH1578 lux ind inactive and CCHFV vOTU inh inactive.
`CC(C)Nc1cc(C(C)(C)C)nc2c(-c3ccccc3)cnn12` gave GDH-TPI inh inactive, FBA Mtb inh 29.1, BH1578 lux ind inactive and CCHFV vOTU inh inactive.
O=C(NCC1CCCO1)c1ccc2c(c1)N(Cc1ccc(Cl)cc1)CCS2 (centres undefined) was read as GDH-TPI inh inactive, FBA Mtb inh 132, BH1578 lux ind inactive and CCHFV vOTU inh inactive.
Screening COc1ccc(NC(=O)CN2CCc3ccccc3C2)cc1 returned GDH-TPI inh inactive, FBA Mtb inh inactive, BH1578 lux ind inactive and CCHFV vOTU inh inactive.
For COc1ccc(-c2noc(CSc3nnc(-c4ccncc4)n3-c3ccc(F)cc3)n2)cc1OC the results were GDH-TPI inh inactive, FBA Mtb inh inactive, BH1578 lux ind inactive and CCHFV vOTU inh inactive.
C=CCN1C(=O)c2ccc(C(=O)N3CCN(S(=O)(=O)c4cccc(Cl)c4)CC3)cc2C1=O was read as GDH-TPI inh inactive, FBA Mtb inh inactive, BH1578 lux ind inactive and CCHFV vOTU inh inactive.
Screening CCc1ccccc1NC(=O)CN(C)C(=O)COC(=O)c1ccccc1Cl returned GDH-TPI inh inactive, FBA Mtb inh inactive, BH1578 lux ind inactive and CCHFV vOTU inh inactive.
For O=C(COC(=O)c1ccc[n+]([O-])c1)Nc1ccccc1OC(F)F the results were GDH-TPI inh inactive, FBA Mtb inh inactive, BH1578 lux ind inactive and CCHFV vOTU inh inactive.
`CCCC1S/C(=N/N=C/c2ccco2)NC1=O` (centres undefined) gave GDH-TPI inh inactive, FBA Mtb inh inactive, BH1578 lux ind inactive and CCHFV vOTU inh inactive.
`O=C(CCN1CCN(c2ccccc2)CC1)N/N=C/c1ccc([N+](=O)[O-])o1` gave GDH-TPI inh 37.8, FBA Mtb inh inactive, BH1578 lux ind inactive and CCHFV vOTU inh inactive.
Cc1ccc(Oc2cc([N+](=O)[O-])cc3c2C(=O)Nc2ccccc2O3)cc1 was read as GDH-TPI inh inactive, FBA Mtb inh inactive, BH1578 lux ind inactive and CCHFV vOTU inh inactive.
Screening COC(=O)C1=C(C)N(C)C(=NCc2cc(OC)c(OC)c(OC)c2)NC1c1ccc(C(F)(F)F)cc1 (centres undefined) returned CCHFV vOTU inh inactive.
Screening CC(=O)c1cc2c(cc1NC(=O)CCn1cccc1)OCO2 returned GDH-TPI inh inactive, FBA Mtb inh inactive, BH1578 lux ind inactive and CCHFV vOTU inh inactive.
COc1ccc(CCn2c(=N)c(C(=O)NCCN3CCOCC3)cc3c(=O)n4cccc(C)c4nc32)cc1OC was read as GDH-TPI inh inactive, FBA Mtb inh inactive, BH1578 lux ind inactive and CCHFV vOTU inh inactive.
COc1cc2c(cc1OC)-c1cc(NC3CC3)nc(=O)n1CC2 was read as GDH-TPI inh 37, FBA Mtb inh inactive, BH1578 lux ind inactive and CCHFV vOTU inh inactive.
`COc1ccc(CCn2c(=N)c(C(=O)NC3CCCC3)cc3c(=O)n4cccc(C)c4nc32)cc1` gave GDH-TPI inh inactive, FBA Mtb inh inactive, BH1578 lux ind inactive and CCHFV vOTU inh inactive.
Screening O=c1c(-c2ccc(Br)cc2)coc2c(CN3CCOCC3)c(O)ccc12 returned GDH-TPI inh inactive, FBA Mtb inh inactive, BH1578 lux ind inactive and CCHFV vOTU inh inactive.
For Nc1nc(SCc2ccc(F)cc2)ns1 the results were GDH-TPI inh inactive, FBA Mtb inh inactive, BH1578 lux ind inactive and CCHFV vOTU inh inactive.
For COC(=O)C(Cc1ccccc1)NC(=O)CSc1nc(N)cc(=O)[nH]1 (centres undefined) the results were GDH-TPI inh inactive, FBA Mtb inh inactive, BH1578 lux ind inactive and CCHFV vOTU inh inactive.
`COc1ccc(NC(=O)C2CCN(S(=O)(=O)c3c(C)noc3/C=C/N(C)C)CC2)cc1` gave GDH-TPI inh 37, FBA Mtb inh inactive, BH1578 lux ind inactive and CCHFV vOTU inh inactive.
`O=C(NCCC1=CCCCC1)c1ccc(=O)oc1` gave GDH-TPI inh 52.4, FBA Mtb inh inactive and CCHFV vOTU inh inactive.
For Cc1cc(C)nc(/N=C(\NC(=O)C(C)(C)C)Nc2ccccc2)n1 the results were GDH-TPI inh inactive, FBA Mtb inh inactive, BH1578 lux ind inactive and CCHFV vOTU inh inactive.
Screening CCOCCC(=O)Nc1ccc2c(c1)c(=O)n(C)n2CC=C(C)C returned GDH-TPI inh inactive, FBA Mtb inh active, BH1578 lux ind inactive and CCHFV vOTU inh inactive.
